Laboratory results from PubChem BioAssay AID1030 (National Center for Advancing Translational Sciences (NCATS), 2008).
In all, about 220,000 compounds went through this assay and about 16,000 (7.3%) were called active. About 25% were inconclusive and are not listed. This excerpt belongs to a sample that is enriched for actives. Values without a mark were called inactive. Calls follow the shape of the dose curve; as a rule, active = well fitted inhibition curve with a large enough effect (not every such curve was filed as active); inconclusive = small, poorly fitted or top-dose-only effect, or another doubt; inactive = no such curve, though single readings can be large or run the other way.

biological target: Aldehyde dehydrogenase 1A1 (Homo sapiens) (UniProt P00352); assay: qHTS Assay for Inhibitors of Aldehyde Dehydrogenase 1 (ALDH1A1); conditions: Purified ALDH1A1, NADH fluorescence, propionaldehyde substrate; series mostly up to 75.3 µM; activity, negative = inhibition: at the top concentration;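 as to activity, negative = inhibition: plate controls were no enzyme wells and a reference inhibitor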
Sequence (P00352 whole entry, looked up): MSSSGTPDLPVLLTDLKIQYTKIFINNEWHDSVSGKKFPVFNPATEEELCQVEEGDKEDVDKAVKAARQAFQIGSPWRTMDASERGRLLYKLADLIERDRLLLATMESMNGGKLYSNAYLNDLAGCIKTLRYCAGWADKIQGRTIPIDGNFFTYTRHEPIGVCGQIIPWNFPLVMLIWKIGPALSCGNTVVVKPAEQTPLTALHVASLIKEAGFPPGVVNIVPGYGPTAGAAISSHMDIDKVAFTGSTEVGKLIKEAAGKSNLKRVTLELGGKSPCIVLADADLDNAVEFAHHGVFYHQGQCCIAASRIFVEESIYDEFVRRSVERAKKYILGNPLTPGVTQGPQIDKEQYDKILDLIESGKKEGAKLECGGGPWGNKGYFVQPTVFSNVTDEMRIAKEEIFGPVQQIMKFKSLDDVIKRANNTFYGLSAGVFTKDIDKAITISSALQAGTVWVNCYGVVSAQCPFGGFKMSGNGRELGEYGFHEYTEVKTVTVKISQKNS
Potency is read from the fitted curve at half-maximal effect.

| Compound | activity, negative = inhibition | Potency |
| --- | --- | --- |
| CCn1cc(C(=O)NCCCN2CCCCCC2)c(=O)c2cc(S(=O)(=O)N3CCc4ccccc4C3)ccc21 | – | 7.94 µM (active) |
| Cc1[nH][nH]c(=O)c1N=Nc1ccccc1 | 8.64% | – |
| CC1=C(C(N)=O)C(c2sccc2C)n2nnnc2N1 (stereo unspecified) | – | 20 µM (active) |
| FC(F)(F)c1cccc(Cc2noc(CN3CCC(N4CCCCC4)CC3)n2)c1 | 8.7% | – |
| CCNC(=O)c1ccc(OCC(=O)Nc2ccc(F)cc2)c(OC)c1 | 2.14% | – |
| Cc1nc(-c2ccccc2)sc1C(=O)/C=C/c1ccccc1 | – | 3.55 µM (active) |
| COc1cc(CNC2CCCCC2)c(Br)cc1OC1CCCC1 | -3.19% | – |
| Cc1ccc(CSCC(N)C(=O)O)cc1 (stereo unspecified) | – | 31.6 µM (active) |
| Clc1ccc(-c2cc(-c3ccccn3)on2)c(Cl)c1 | 17% | – |
| COc1ccc(-c2csc(NC(=O)COC(=O)Cc3ccc(Cl)cc3Cl)n2)cc1 | 7.91% | – |
| COC(=O)c1ccc(CN2CCN(CCCc3ccccc3)C(CCO)C2)cc1 (stereo unspecified) | -0.394% | – |
| C=CCn1c(COc2ccccc2C)nnc1SCC(=O)O | -4.73% | – |
| Cc1ccccc1NC(=O)CN1C(=O)N/C(=C\c2cccn2-c2cccc(C(=O)O)c2)C1=O | -7.18% | – |
| COc1ccc(/C=C/C(=O)c2ccc(NS(=O)(=O)c3ccc(C)cc3)cc2)cc1O | -11% | – |
| CCN1C(=O)N[C@@H](c2ccccc2)[C@H](C(C)=O)[C@H]1C | 7.43% [at 13.5 µM] | – |
| Cc1ccc(OCC(=O)N2CCN(C(=O)c3cccnc3)CC2)cc1 | -3.66% | – |
| C/C(=N\NC(=O)OC(C)(C)C)c1ccc[nH]1 | 5.62% | – |
| COc1ccc2occ(C(=O)c3ccc(N=C(C)N(C)C)cc3)c2c1 | 12% | – |
| CC1CCC(N2CC(=O)N(Cc3ccc4c(c3)OCO4)C(c3ccc(F)cc3)C2=O)CC1 (stereo unspecified) | -13% | – |
| CN(C)CCCn1c(SCCN2C(=O)c3ccccc3C2=O)nc2ccccc2c1=O | – | 20 µM (active) |
| COc1ccc(N2CCN(c3ccc([N+](=O)[O-])nc3)CC2)cc1 | 6.14% | – |
| C[C@H]1Cc2c(COc3ccccc3)nc3c(c2CO1)CN(C(=O)Nc1cccc(C#N)c1)CC3 | -13.5% [at 13.5 µM] | – |

| Compound | activity, negative = inhibition | Potency |
| --- | --- | --- |
| COc1ccc(NC(=O)COc2ccc(C(=O)OCC(=O)N(C)C3CCS(=O)(=O)C3)cc2OC)cc1 (stereo unspecified) | -5.23% | – |
| Cc1cc(C)n2nc(SCC(N)=O)nc2n1 | 10.8% | – |
| Cn1c(/C(C#N)=C2/CCCCCN2)nc2ccccc21 | – | 17.8 µM (active) |
| COc1ccc(NC(=S)NCC2CCN(c3ccc(OC)cc3)C2)cc1 (stereo unspecified) | – | 35.5 µM (active) |
| COc1ccc(C(=O)CSc2nnc(-c3ccco3)o2)cc1 | -14.6% | – |
| O=[N+]([O-])c1ccc(NCCCO)c(C(F)(F)F)c1 | – | 15.8 µM (active) |
| Cc1ccccc1CN1CCN(C(=O)c2cccc(F)c2)CC1 | – | 15.8 µM (active) |
| Nc1ncc(-c2cc3ccccc3oc2=O)s1 | – | 11.2 µM (active) |
| COc1ccccc1Oc1ccc(S(=O)(=O)Nc2cccnc2)cc1 | 37.8% | – |
| O=C(NCc1cccs1)c1cc(-c2ccccn2)nc2ccc(Br)cc12 | 6.33% | – |
| CCOc1ccccc1C(=O)NCCCn1ccnc1 | -1.75% | – |
| CC(C)N(C(=O)Cn1c(SCC(=O)N2CCN(c3ccccc3)CC2)nc2ccccc21)C(C)C | – | 25.1 µM (active) |
| C=C(C)Cn1c(N2CCCC2)nc2c1c(=O)[nH]c(=O)n2C | -7.84% | – |
| O=C(Nc1cccc(Cl)c1)c1cc([N+](=O)[O-])ccc1N1CCN(CCO)CC1 | -7.69% | – |
| Cc1cc2ccccc2n1CCC(=O)O | 10.7% | – |
| CCN1CCN(CC(=O)Nc2sc3c(c2C#N)CCC3)CC1 | 2.98% | – |
| O=C(NCc1nnc(SCC(=O)N2CCCc3ccccc32)o1)c1ccccc1F | – | 28.2 µM (active) |
| N#C/C(=C\c1ccc(-c2cccc([N+](=O)[O-])c2)o1)C(=O)NCCN1CCOCC1 | – | 25.1 µM (active) |
| Cc1cccc(C(=O)Nc2ccc(CC(=O)O)cc2)c1 | -3.62% | – |
| CC1=C/C(=N\S(=O)(=O)c2ccccc2)C(C(C)C)=CC1=O | -11.8% | – |
| Cc1ccc(Cc2cnc(NC(=O)/C(C#N)=C/c3ccc(-c4cccc([N+](=O)[O-])c4)o3)s2)cc1 | 0.468% | – |
| O=C(/C=N/O)Nc1ccccc1 | 10.4% | – |

| Compound | activity, negative = inhibition | Potency |
| --- | --- | --- |
| O=C(NCc1ccc2c(c1)OCO2)c1ccc2c(c1)C(=O)N(CC1CCCO1)C2=O (stereo unspecified) | – | 1.58 µM (active) |
| Cc1ccc2nc(-c3ccncc3)cc(C(=O)Nc3ccc(OC(F)F)cc3)c2c1 | 7.41% | – |
| Cn1c(=O)c2c(nc(N3CCCCCC3)n2CC(=O)c2ccc(Br)cc2)n(C)c1=O | -2.72% | – |
| O=c1cnnc(Nc2ccccc2F)[nH]1 | 9.78% | – |
| COc1cc(C(=S)N2CCOCC2)cc(OC)c1OC(=O)c1cc([N+](=O)[O-])c(C)c([N+](=O)[O-])c1 | -15.4% | – |
| Cn1c(=O)[nH]c(=O)c2c1nc(N1CCCCCC1)n2CC(=O)c1ccccc1 | -8.01% | – |
| COc1cc(NC(=O)CSc2nnc3ccc(-c4ccncc4)nn23)cc(OC)c1 | 10.7% | – |
| Cc1cccc(C2=N/C(=C/c3cccs3)C(=O)O2)c1 | -4.31% | – |
| O=C(Cc1cc(=O)[nH][nH]1)N/N=C/c1ccccc1[N+](=O)[O-] | 6.17% | – |
| CCc1c(-c2ccccc2)nc(N)c(C#N)c1-c1cccs1 | -1.42% | – |
| CC(CC(=O)C1C(C)C=CCC1(C)C)NNC(N)=O (stereo unspecified) | 6.59% | – |
| O=c1ccn([C@@H]2O[C@H](COP(=O)(O)OP(=O)(O)OP(=O)(O)O)[C@@H](O)[C@H]2O)c(=O)[nH]1 | 6.39% | – |
| COC(=O)C1=C(C(=O)OC)[C@@H]2Nc3ccccc3[C@@]23C[C@@H](C(=O)OC)N(S(=O)(=O)c2ccc([N+](=O)[O-])cc2)C3=N1 | -1.68% [at 13.5 µM] | – |
| CCOC(=O)C1=C(CN2CCc3ccccc32)NC(=O)NC1c1cccc([N+](=O)[O-])c1 (stereo unspecified) | -7.14% | – |
| CCN1CCN(C(=O)c2ccc(CN(c3ccc(C)c(C)c3)S(C)(=O)=O)cc2)CC1 | -0.172% | – |
| COc1ccc(/C(=N\O)c2nccc3cc(OC)c(OC)cc23)cc1OC | 14.1% | – |
| CCNC(=O)COC(=O)CCNC(=O)c1cccc(C)c1 | 1.01% | – |
| O=C(Nc1cccc(C(F)(F)F)c1)c1cnccn1 | 4.04% | – |
| O=C(N/N=C/c1ccco1)c1ccc(NC(=O)C2CC2)cc1 | -3.27% | – |
| CCOCC(=O)Nc1cc(OC)c(Cl)cc1OC | -7.89% | – |
| COCc1cc(C(C)=O)ccc1OC | 2.62% | – |
| CCCCS(=O)(=O)N1C2=NC(C(=O)OC)=C(C(=O)OC)[C@@H]3N(Cc4ccccc4)c4ccccc4[C@]23C[C@H]1C(=O)OC | 1.36% [at 13.5 µM] | – |

| Compound | activity, negative = inhibition | Potency |
| --- | --- | --- |
| Cc1ccc(Cl)c(NC(=O)CN2CCN(C=O)CC2)c1 | 6.92% | – |
| C#Cc1ccc([C@@H]2C=C(C(=O)O)O[C@H](OCCCCO)C2)cc1 | -7.97% | – |
| CC(C(=O)N=Nc1c(O)n(C)c2ccc(Br)cc12)n1cnc2ccccc2c1=O (stereo unspecified) | -6.13% | – |
| Cc1ccc(C(=O)NC(=S)Nc2ccc(N3CCOCC3)cc2)cc1 | – | 11.2 µM (active) |
| CCCCn1nc(C(=O)OCC(=O)Nc2sccc2C(N)=O)c2ccccc2c1=O | -11.1% | – |
| CCOC(=O)Cc1ncccc1C(=O)Nc1ccc(OC)cc1 | 1.9% | – |
| O=C(NCCCN1CCN(Cc2ccccc2)CC1)C1CCN(S(=O)(=O)N2CCCC2)CC1 | -7.82% | – |
| O=C(CSC1=Nc2ccccc2C2=NC(CC(=O)NCc3ccco3)C(=O)N12)NCc1ccco1 (stereo unspecified) | – | 7.94 µM (active) |
| O=C(Nc1nc(-c2cccnc2)cs1)c1ccccc1F | 1.94% | – |
| CC(C)N(C)C(=O)CCc1nnc(CCc2c[nH]c3ccccc23)o1 | 4.17% | – |
| O=C(O)/C=C\C(=O)Nc1ccc(OCc2ccccc2)cc1 | – | 25.1 µM (active) |
| O=C(NNC(=S)NCc1ccco1)C(c1ccccc1)c1ccccc1 | 1.75% | – |
| Cc1nn(CC2CC2)c(=O)n1N(C)c1ncc(C(F)(F)F)cc1Cl | 11.8% | – |
| COc1ccc(CNC(=O)CCn2cccc2)cc1 | -2.66% | – |
| O=C(CCl)N(Cc1cccc([N+](=O)[O-])c1)c1cccc(Cl)c1 | – | 0.158 µM (active) |
| O=C1Nc2cc(Cl)c(Cl)cc2N(O)N1c1ccccc1Cl | 6.43% | – |
| CCn1c(O)c(N=NC2=NC(=O)CS2)c2cc(C)ccc21 | – | 14.1 µM (active) |
| O=[N+]([O-])c1ccccc1OCCCCN1CCCCC1 | 5.91% | – |
| Cc1cc(-c2n[nH]c(=S)n2/N=C/C(Br)=C/c2ccccc2)n[nH]1 | – | 17.8 µM (active) |
| COc1ccc(-n2c(SCC(=O)OC(C)C)nnc2-c2ccccn2)cc1 | 2.12% | – |
| CCOC(=O)N1CCN(C(=O)Cc2ccc(-n3c(=S)[nH]c4ccccc4c3=O)cc2)CC1 | -10.4% | – |
| O=C(CS(=O)(=O)Cc1ccccc1)NCC1CCCO1 (stereo unspecified) | – | 25.1 µM (active) |

| Compound | activity, negative = inhibition | Potency |
| --- | --- | --- |
| CCCCN(CC)CCNC(=O)c1[nH]c(C)c(C(C)=O)c1C | – | 10 µM (active) |
| Cc1nnsc1C(=O)N/N=C/c1cccc(C(F)(F)F)c1 | 4.63% | – |
| O=C1c2ccccc2C(=O)N1CCCSc1ccccc1 | -6.74% [at 13.5 µM] | – |
| COc1cccc(CNC(=O)CCN2C(=S)NC(C)(C)CC2C)c1 (stereo unspecified) | -4.03% | – |
| O=C(Nc1ccccc1Cl)/C(Cl)=C(\Cl)S(=O)c1ccccc1 (stereo unspecified) | – | 10 µM (active) |
| O=C(Nc1cccc(NC(=O)N2CCN(c3ccccc3)CC2)c1)N1CCN(c2ccccc2)CC1 | -6.69% | – |
| CC(=O)N1CCN(CCN=CC2=C(O)CC(C)(C)CC2=O)CC1 | -14.2% | – |
| CC(C)(C)NC(=O)NC(=O)COC(=O)C1(C)CC1(Cl)Cl (stereo unspecified) | 10.1% | – |
| Cc1ccc(N(C(=O)c2sc(C)nc2C)C(C(=O)NC(C)(C)C)c2ccncc2)cc1 (stereo unspecified) | 12.4% | – |
| CCOC(=O)NNC(=O)c1ccc(Cl)cc1 | -3.42% | – |
| COCCN1C(=O)N[C@@H](CCc2ccccc2)[C@H](C(C)=O)[C@H]1C | 3.4% [at 13.5 µM] | – |
| N=C1C(c2nc3ccccc3[nH]2)=C(O)CN1NC(=O)c1c[nH]c2ccccc12 | 8.77% | – |
| Cc1ccc(C2CCN(C(=S)Nc3cccc(Cl)c3)C2)cc1 (stereo unspecified) | -1.08% | – |
| COc1ccc(C(=O)NC(=S)NNC(=O)c2c(-c3ccccc3)noc2C)cc1 | -11.2% | – |
| COc1ccc(/C=N/NC(=O)c2ccc(Cl)cc2)cc1COC(C)=O | 7.34% | – |
| Cc1[nH][nH]c(=O)c1C(c1ccc2c(c1)OCO2)c1c(C)[nH][nH]c1=O | -2.58% | – |
| Cc1cccc(C(=O)NCC(=O)OCC(=O)N2CC3(C)CC2CC(C)(C)C3)c1 (stereo unspecified) | 3.13% | – |
| COc1cccc2c1OCC(CN1CCN(C3CCCCC3)C(CCO)C1)=C2 (stereo unspecified) | -1.04% | – |
